The source of these data is paper PMC7862700, “An all-to-all approach to the identification of sequence-specific readers for epigenetic DNA modifications on cytosine”.

Common to all, as to assay: DAPPL (digital affinity profiling via proximity ligation, sequencing); 10 mM Tris-HCl pH 7.5, 50 mM NaCl, 1 mM DTT, 4% glycerol, room temperature, 30 min; GST-TFs on glutathione beads, 16-mer random dsDNA library, 0.1% formaldehyde crosslink after washing; high values mean tight binding
What all share (settings): protein: recombinant; tags: N-terminal GST; dsDNA, one strand shown

For experiment [1], the target named is T1, FEV (Homo sapiens, UniProt Q99581 1-238).
T1 sequence: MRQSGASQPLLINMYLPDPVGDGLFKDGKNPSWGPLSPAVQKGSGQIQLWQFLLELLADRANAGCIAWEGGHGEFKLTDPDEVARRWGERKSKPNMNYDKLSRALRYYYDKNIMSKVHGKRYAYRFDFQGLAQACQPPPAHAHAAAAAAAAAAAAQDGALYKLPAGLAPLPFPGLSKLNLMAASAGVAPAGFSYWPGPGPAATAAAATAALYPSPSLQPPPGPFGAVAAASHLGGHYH
A digest of the protocol: (§1)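 Beads coated with glutathione captured GST-fused human transcription factors that had been expressed in yeast, and the factors were then given DNA barcodes and pooled with a tag-only sample. The pools were incubated with 200 nmole of a random double-stranded 16-mer DNA library in Tris/NaCl/DTT/glycerol buffer for 30 min at room temperature, washed, crosslinked with 0.1% formaldehyde and proximity-ligated with BsaI/T4 ligase at 37 °C for 1 h. PCR amplification and Illumina NextSeq500 sequencing came last. Binding signal is each hexamer's read frequency for a factor divided by its frequency for the tag-only sample.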

For experiment [2], the target named is ETV5 (Homo sapiens, UniProt P41161 1-510). A digest of the protocol: as §1
Chain of ETV5 (P41161 whole entry): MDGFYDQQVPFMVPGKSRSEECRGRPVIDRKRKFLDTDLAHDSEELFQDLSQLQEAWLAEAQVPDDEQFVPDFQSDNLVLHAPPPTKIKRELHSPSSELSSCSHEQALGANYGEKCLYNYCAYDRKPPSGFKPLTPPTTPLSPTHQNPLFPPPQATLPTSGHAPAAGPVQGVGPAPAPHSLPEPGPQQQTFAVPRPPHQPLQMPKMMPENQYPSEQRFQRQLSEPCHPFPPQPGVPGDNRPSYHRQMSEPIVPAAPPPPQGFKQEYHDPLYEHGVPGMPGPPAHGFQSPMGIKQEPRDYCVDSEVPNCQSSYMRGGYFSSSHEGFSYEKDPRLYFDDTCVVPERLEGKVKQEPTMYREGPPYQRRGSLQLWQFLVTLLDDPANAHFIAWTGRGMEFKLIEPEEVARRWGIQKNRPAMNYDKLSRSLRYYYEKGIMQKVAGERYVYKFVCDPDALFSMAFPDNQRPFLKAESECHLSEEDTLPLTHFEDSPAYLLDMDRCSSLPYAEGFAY
For experiment [3], the target named is T2, SPIC (Homo sapiens, UniProt Q8N5J4 1-248).
T2 sequence: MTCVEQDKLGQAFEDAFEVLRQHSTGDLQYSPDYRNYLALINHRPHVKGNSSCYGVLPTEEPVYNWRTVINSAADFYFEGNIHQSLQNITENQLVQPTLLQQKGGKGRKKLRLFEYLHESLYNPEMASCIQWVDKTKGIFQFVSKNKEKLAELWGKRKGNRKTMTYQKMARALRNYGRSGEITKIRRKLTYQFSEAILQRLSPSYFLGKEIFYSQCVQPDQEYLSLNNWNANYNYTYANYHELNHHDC
In outline:
as §1

For experiment [4], the target named is ELF4 (Homo sapiens, UniProt Q99607 1-663). In outline:
as §1

The target of experiment [5] is T3, ELK4 (Homo sapiens, UniProt P28324-2 1-405).
T3 sequence: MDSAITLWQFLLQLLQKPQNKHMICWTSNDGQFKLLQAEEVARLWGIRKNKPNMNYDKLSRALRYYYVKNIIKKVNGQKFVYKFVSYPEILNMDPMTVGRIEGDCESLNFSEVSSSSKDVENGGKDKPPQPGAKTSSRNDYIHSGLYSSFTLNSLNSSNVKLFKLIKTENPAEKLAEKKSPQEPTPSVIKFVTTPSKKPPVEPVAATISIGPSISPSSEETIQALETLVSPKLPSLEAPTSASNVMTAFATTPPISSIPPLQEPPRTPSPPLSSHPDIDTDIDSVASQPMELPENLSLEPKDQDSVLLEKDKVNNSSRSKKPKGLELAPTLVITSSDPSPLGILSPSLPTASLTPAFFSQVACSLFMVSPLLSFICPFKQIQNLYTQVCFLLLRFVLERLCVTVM
In outline:
as §1

In experiment [6] the target is T4, ETV2 (Homo sapiens, UniProt O00321 1-342).
T4 sequence: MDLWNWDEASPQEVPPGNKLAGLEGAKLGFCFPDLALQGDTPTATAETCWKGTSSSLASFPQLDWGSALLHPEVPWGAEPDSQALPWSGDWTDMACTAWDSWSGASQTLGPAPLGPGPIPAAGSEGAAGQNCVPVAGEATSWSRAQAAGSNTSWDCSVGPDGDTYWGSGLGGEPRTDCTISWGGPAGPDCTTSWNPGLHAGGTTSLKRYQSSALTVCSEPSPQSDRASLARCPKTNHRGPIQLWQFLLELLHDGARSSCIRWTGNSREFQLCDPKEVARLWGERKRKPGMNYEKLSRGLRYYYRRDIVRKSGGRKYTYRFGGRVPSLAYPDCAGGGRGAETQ
In outline:
as §1

The target of experiment [7] is T5, ELF3 (Homo sapiens, UniProt P78545 1-371).
T5 sequence: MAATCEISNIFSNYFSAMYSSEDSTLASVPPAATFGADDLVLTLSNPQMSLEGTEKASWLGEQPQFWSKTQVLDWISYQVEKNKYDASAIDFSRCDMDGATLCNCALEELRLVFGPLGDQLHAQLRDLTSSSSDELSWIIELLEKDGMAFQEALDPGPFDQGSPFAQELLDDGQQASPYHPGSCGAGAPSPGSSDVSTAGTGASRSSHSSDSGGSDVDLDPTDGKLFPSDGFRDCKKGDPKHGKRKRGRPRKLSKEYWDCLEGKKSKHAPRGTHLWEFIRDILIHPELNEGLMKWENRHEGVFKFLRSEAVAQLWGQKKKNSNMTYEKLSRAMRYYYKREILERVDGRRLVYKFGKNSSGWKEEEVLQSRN
A digest of the protocol:
as §1

Experiment [8] addresses ETV1 (Homo sapiens, UniProt P50549 1-477). A digest of the protocol:
as §1

Chain of ETV1 (P50549 whole entry): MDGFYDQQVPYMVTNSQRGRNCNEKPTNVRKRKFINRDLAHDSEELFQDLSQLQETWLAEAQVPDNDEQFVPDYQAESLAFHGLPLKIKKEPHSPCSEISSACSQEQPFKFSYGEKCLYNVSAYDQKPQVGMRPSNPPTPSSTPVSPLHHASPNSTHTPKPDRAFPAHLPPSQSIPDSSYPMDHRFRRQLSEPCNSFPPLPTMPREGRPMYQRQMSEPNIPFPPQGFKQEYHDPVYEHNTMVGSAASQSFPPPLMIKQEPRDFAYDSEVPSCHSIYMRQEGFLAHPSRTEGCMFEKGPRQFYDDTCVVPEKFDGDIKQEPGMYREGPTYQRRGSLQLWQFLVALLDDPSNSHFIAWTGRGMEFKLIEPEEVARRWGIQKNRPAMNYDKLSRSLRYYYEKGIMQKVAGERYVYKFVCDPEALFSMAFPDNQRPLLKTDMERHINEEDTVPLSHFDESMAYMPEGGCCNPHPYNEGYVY
Chain of ELF4 (Q99607 whole entry): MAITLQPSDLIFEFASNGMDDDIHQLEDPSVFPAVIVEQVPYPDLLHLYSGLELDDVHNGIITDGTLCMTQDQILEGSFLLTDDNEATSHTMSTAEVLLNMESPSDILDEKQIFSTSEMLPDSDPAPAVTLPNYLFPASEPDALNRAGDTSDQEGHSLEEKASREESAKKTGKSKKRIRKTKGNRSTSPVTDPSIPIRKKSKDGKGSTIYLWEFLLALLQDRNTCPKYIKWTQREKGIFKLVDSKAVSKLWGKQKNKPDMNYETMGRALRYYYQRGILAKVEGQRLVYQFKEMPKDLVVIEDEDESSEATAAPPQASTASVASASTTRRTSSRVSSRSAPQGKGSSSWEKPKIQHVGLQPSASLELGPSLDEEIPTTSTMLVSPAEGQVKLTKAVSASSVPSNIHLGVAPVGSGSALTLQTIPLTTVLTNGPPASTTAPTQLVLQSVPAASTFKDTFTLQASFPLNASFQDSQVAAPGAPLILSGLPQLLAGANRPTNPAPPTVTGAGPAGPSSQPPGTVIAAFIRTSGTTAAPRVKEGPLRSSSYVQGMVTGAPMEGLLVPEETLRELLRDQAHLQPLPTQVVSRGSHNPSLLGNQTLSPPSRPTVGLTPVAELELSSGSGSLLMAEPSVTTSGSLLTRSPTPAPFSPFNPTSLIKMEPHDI

Turning to GTGACC, the binding signal in experiment [1] is 1.36 fold enrichment (6-mer frequency, TF over GST control); in experiment [2] it was 1.22 fold enrichment (6-mer frequency, TF over GST control); in experiment [3] it was 1.34 fold enrichment (6-mer frequency, TF over GST control); in experiment [4] it was 1.27 fold enrichment (6-mer frequency, TF over GST control); in experiment [5], 1.36 fold enrichment (6-mer frequency, TF over GST control); in experiment [6], 1.12 fold enrichment (6-mer frequency, TF over GST control). In addition, the binding signal in experiment [7] was 1.3 fold enrichment (6-mer frequency, TF over GST control); in experiment [8] it was 1.24 fold enrichment (6-mer frequency, TF over GST control).
Turning to GCGTTT, the binding signal in experiment [1] was 1.18 fold enrichment (6-mer frequency, TF over GST control); in experiment [2], 1.09 fold enrichment (6-mer frequency, TF over GST control); in experiment [3], 1.15 fold enrichment (6-mer frequency, TF over GST control); in experiment [4] it was 1.13 fold enrichment (6-mer frequency, TF over GST control); in experiment [5], 1.16 fold enrichment (6-mer frequency, TF over GST control); in experiment [6], 1.11 fold enrichment (6-mer frequency, TF over GST control). Besides, in experiment [7], the binding signal was 1.15 fold enrichment (6-mer frequency, TF over GST control).
For the sequence CTGCAG, the binding signal in experiment [1] is 1.1 fold enrichment (6-mer frequency, TF over GST control); in experiment [2], 1.11 fold enrichment (6-mer frequency, TF over GST control); in experiment [3], 1.37 fold enrichment (6-mer frequency, TF over GST control); in experiment [4], 1.17 fold enrichment (6-mer frequency, TF over GST control); in experiment [5] it was 1.26 fold enrichment (6-mer frequency, TF over GST control); in experiment [6], 1.3 fold enrichment (6-mer frequency, TF over GST control). The binding signal in experiment [7] was 1.02 fold enrichment (6-mer frequency, TF over GST control).
Take CAACAT: the binding signal was 1.21 fold enrichment (6-mer frequency, TF over GST control) in experiment [1]; 1.21 fold enrichment (6-mer frequency, TF over GST control) in experiment [2]; 1.05 fold enrichment (6-mer frequency, TF over GST control) in experiment [3]; 1.19 fold enrichment (6-mer frequency, TF over GST control) in experiment [4]; 1.23 fold enrichment (6-mer frequency, TF over GST control) in experiment [5]; 1.19 fold enrichment (6-mer frequency, TF over GST control) in experiment [6]. The binding signal in experiment [7] was 1.2 fold enrichment (6-mer frequency, TF over GST control); in experiment [8] it was 1.13 fold enrichment (6-mer frequency, TF over GST control).
With CGGAAA, the binding signal was 3.21 fold enrichment (6-mer frequency, TF over GST control) in experiment [1]; 2.32 fold enrichment (6-mer frequency, TF over GST control) in experiment [2]; 1.94 fold enrichment (6-mer frequency, TF over GST control) in experiment [3]; 1.84 fold enrichment (6-mer frequency, TF over GST control) in experiment [4]; 1.55 fold enrichment (6-mer frequency, TF over GST control) in experiment [5]; 2 fold enrichment (6-mer frequency, TF over GST control) in experiment [6]. In addition, the binding signal is 2.13 fold enrichment (6-mer frequency, TF over GST control) in experiment [7] and 2.17 fold enrichment (6-mer frequency, TF over GST control) in experiment [8].
Consider ACACCT, for which the binding signal was 1.03 fold enrichment (6-mer frequency, TF over GST control) in experiment [1]; 1.03 fold enrichment (6-mer frequency, TF over GST control) in experiment [2]; 1.04 fold enrichment (6-mer frequency, TF over GST control) in experiment [3]; 1.11 fold enrichment (6-mer frequency, TF over GST control) in experiment [4]; 1.1 fold enrichment (6-mer frequency, TF over GST control) in experiment [5]; 1.03 fold enrichment (6-mer frequency, TF over GST control) in experiment [6]. Also, the binding signal is 1.03 fold enrichment (6-mer frequency, TF over GST control) in experiment [7] and 1.13 fold enrichment (6-mer frequency, TF over GST control) in experiment [8].
For CCGGTC, the binding signal in experiment [1] was 1.62 fold enrichment (6-mer frequency, TF over GST control); in experiment [2], 1.22 fold enrichment (6-mer frequency, TF over GST control); in experiment [3] it was 1.01 fold enrichment (6-mer frequency, TF over GST control); in experiment [4] it was 1.08 fold enrichment (6-mer frequency, TF over GST control); in experiment [5], 1.18 fold enrichment (6-mer frequency, TF over GST control); in experiment [6] it was 1.08 fold enrichment (6-mer frequency, TF over GST control). Besides, the binding signal in experiment [7] was 1.14 fold enrichment (6-mer frequency, TF over GST control); in experiment [8] it was 1.17 fold enrichment (6-mer frequency, TF over GST control).
Turning to GGTTCA, the binding signal in experiment [1] is 1.1 fold enrichment (6-mer frequency, TF over GST control); in experiment [2], 1.03 fold enrichment (6-mer frequency, TF over GST control); in experiment [3], 1.14 fold enrichment (6-mer frequency, TF over GST control); in experiment [4] it was 1.08 fold enrichment (6-mer frequency, TF over GST control); in experiment [5], 1.14 fold enrichment (6-mer frequency, TF over GST control); in experiment [6], 1.14 fold enrichment (6-mer frequency, TF over GST control). Also, the binding signal in experiment [7] was 1.07 fold enrichment (6-mer frequency, TF over GST control); in experiment [8] it was 1.07 fold enrichment (6-mer frequency, TF over GST control).
For CGGAAG, the binding signal in experiment [1] is 3.68 fold enrichment (6-mer frequency, TF over GST control); in experiment [2], 3.27 fold enrichment (6-mer frequency, TF over GST control); in experiment [3], 2.79 fold enrichment (6-mer frequency, TF over GST control); in experiment [4], 2.61 fold enrichment (6-mer frequency, TF over GST control); in experiment [5], 2.16 fold enrichment (6-mer frequency, TF over GST control); in experiment [6], 2.63 fold enrichment (6-mer frequency, TF over GST control). In addition, the binding signal in experiment [7] was 3.01 fold enrichment (6-mer frequency, TF over GST control); in experiment [8], 3.2 fold enrichment (6-mer frequency, TF over GST control).
